# B1: unnamed (peptide)
# chain: PLQSKIPMLPSRRTM
# B2: unnamed (peptide)
# chain: GATNNAPTLPKRKNP
# How the values were obtained:
# Assay in all cases: SPOT peptide array binding signal intensity (averaged, normalized) (arbitrary units (background-subtracted, floor 0; scale differs between SH3 domains)); higher = stronger binding of the SH3 domain to the peptide
# [1] = biological target: CaNbp2
# Procedure, shortened: (§1)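 Binding signal is given in arbitrary units that differ between domains and is the normalized, background-subtracted spot intensity averaged across replicates. Each GST-SH3 fusion from one of four yeast species was made in E. coli BL21(DE3), purified on glutathione Sepharose and incubated at 10 μg/ml overnight at 4°C on cellulose-bound synthetic 15-mer peptides in which cysteines were replaced by serines. Detection used anti-GST antibody, an HRP anti-mouse secondary and luminol, followed by imaging and Genespotter quantification.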
# [2] = biological target: CaRvs167
# Procedure, shortened: as §1
# [3] = biological target: CaRvs167-3
# Procedure, shortened: as §1
# [4] = biological target: CaSho1
# Procedure, shortened: as §1
# [5] = biological target: CaSla1-D1-D2
# Procedure, shortened: as §1
# [6] = biological target: CaSla1-D3
# Procedure, shortened: as §1
# [7] = biological target: ScAbp1
# Procedure, shortened: as §1
# [8] = biological target: ScBbc1
# Procedure, shortened: as §1
# [9] = biological target: ScBem1-D1
# Procedure, shortened: as §1
# [10] = biological target: ScBzz1-D1
# Procedure, shortened: as §1
# [11] = biological target: ScBzz1-D2
# Procedure, shortened: as §1
# [12] = biological target: ScCyk3
# Procedure, shortened: as §1
# [13] = biological target: ScFus1
# Procedure, shortened: as §1
# [14] = biological target: ScHof1
# Procedure, shortened: as §1
# [15] = biological target: ScHse1
# Procedure, shortened: as §1
# [16] = biological target: ScLsb1
# Procedure, shortened: as §1
# [17] = biological target: ScLsb2
# Procedure, shortened: as §1
# [18] = biological target: ScLsb3
# Procedure, shortened: as §1
# [19] = biological target: ScLsb4
# Procedure, shortened: as §1
# [20] = biological target: ScMyo3
# Procedure, shortened: as §1
# [21] = biological target: ScMyo5
# Procedure, shortened: as §1
# [22] = biological target: ScNbp2
# Procedure, shortened: as §1
# [23] = biological target: ScPex13
# Procedure, shortened: as §1
# [24] = biological target: ScRvs167
# Procedure, shortened: as §1
# [25] = biological target: ScSho1
# Procedure, shortened: as §1
# [26] = biological target: ScSla1-D1-D2
# Procedure, shortened: as §1
# [27] = biological target: ScSla1-D3
# Procedure, shortened: as §1
# [28] = biological target: SpAbp1-D1
# Procedure, shortened: as §1
# [29] = biological target: SpBbc1
# Procedure, shortened: as §1
# [30] = biological target: SpBzz1-D1
# Procedure, shortened: as §1
# [31] = biological target: SpBzz1-D2
# Procedure, shortened: as §1
# [32] = biological target: SpCyk3
# Procedure, shortened: as §1
# [33] = biological target: SpHof1
# Procedure, shortened: as §1
# [34] = biological target: SpHof1-2
# Procedure, shortened: as §1
# [35] = biological target: SpHof1-3
# Procedure, shortened: as §1
# [36] = biological target: SpHse1
# Procedure, shortened: as §1
# [37] = biological target: SpLsb1
# Procedure, shortened: as §1
# [38] = biological target: SpLsb4
# Procedure, shortened: as §1
# [39] = biological target: SpMyo1
# Procedure, shortened: as §1
# [40] = biological target: SpNbp2
# Procedure, shortened: as §1
# [41] = biological target: SpPex13
# Procedure, shortened: as §1
# [42] = biological target: SpRvs167
# Procedure, shortened: as §1
# [43] = biological target: SpSla1-D1-D2
# Procedure, shortened: as §1
# [44] = biological target: SpSla1-D3
# Procedure, shortened: as §1
# [45] = biological target: AgAbp1
# Procedure, shortened: as §1
# [46] = biological target: AgBbc1
# Procedure, shortened: as §1
# [47] = biological target: AgBem1-D1
# Procedure, shortened: as §1
# [48] = biological target: AgBzz1-D1
# Procedure, shortened: as §1
# [49] = biological target: AgBzz1-D2
# Procedure, shortened: as §1
# [50] = biological target: AgCyk3
# Procedure, shortened: as §1
# [51] = biological target: AgFus1
# Procedure, shortened: as §1
# [52] = biological target: AgHof1
# Procedure, shortened: as §1
# [53] = biological target: AgHse1
# Procedure, shortened: as §1
# [54] = biological target: AgLsb1
# Procedure, shortened: as §1
# [55] = biological target: AgLsb4
# Procedure, shortened: as §1
# [56] = biological target: AgMyo5
# Procedure, shortened: as §1
# [57] = biological target: AgNbp2
# Procedure, shortened: as §1
# [58] = biological target: AgRvs167
# Procedure, shortened: as §1
# [59] = biological target: AgSho1
# Procedure, shortened: as §1
# [60] = biological target: AgSla1-D1-D2
# Procedure, shortened: as §1
# [61] = biological target: AgSla1-D3
# Procedure, shortened: as §1
# [62] = biological target: CaAbp1-D1
# Procedure, shortened: as §1
# [63] = biological target: CaAbp1-D2
# Procedure, shortened: as §1
# [64] = biological target: CaBbc1
# Procedure, shortened: as §1
# [65] = biological target: CaBem1-D1
# Procedure, shortened: as §1
# [66] = biological target: CaBzz1-D1
# Procedure, shortened: as §1
# [67] = biological target: CaBzz1-D2
# Procedure, shortened: as §1
# [68] = biological target: CaCyk3
# Procedure, shortened: as §1
# [69] = biological target: CaFus1
# Procedure, shortened: as §1
# [70] = biological target: CaHof1
# Procedure, shortened: as §1
# [71] = biological target: CaHse1
# Procedure, shortened: as §1
# [72] = biological target: CaLsb1
# Procedure, shortened: as §1
# [73] = biological target: CaLsb4
# Procedure, shortened: as §1
# [74] = biological target: CaMyo5
# Procedure, shortened: as §1
binder,measurement,setting,value
B1,SPOT peptide array binding signal intensity,[1],881
same,SPOT peptide array binding signal intensity,[2],1060
same,SPOT peptide array binding signal intensity,[3],4
same,SPOT peptide array binding signal intensity,[4],400
same,SPOT peptide array binding signal intensity,[5],1030
same,SPOT peptide array binding signal intensity,[6],332
same,SPOT peptide array binding signal intensity,[7],34.5
same,SPOT peptide array binding signal intensity,[8],246
same,SPOT peptide array binding signal intensity,[9],2
same,SPOT peptide array binding signal intensity,[10],≤ 0
same,SPOT peptide array binding signal intensity,[11],27
same,SPOT peptide array binding signal intensity,[12],9
same,SPOT peptide array binding signal intensity,[13],218
same,SPOT peptide array binding signal intensity,[14],79
same,SPOT peptide array binding signal intensity,[15],127
same,SPOT peptide array binding signal intensity,[16],287
same,SPOT peptide array binding signal intensity,[17],629
same,SPOT peptide array binding signal intensity,[18],5990
same,SPOT peptide array binding signal intensity,[19],2850
same,SPOT peptide array binding signal intensity,[20],≤ 0
same,SPOT peptide array binding signal intensity,[21],≤ 0
same,SPOT peptide array binding signal intensity,[22],760
same,SPOT peptide array binding signal intensity,[23],945
same,SPOT peptide array binding signal intensity,[24],2220
same,SPOT peptide array binding signal intensity,[25],586
same,SPOT peptide array binding signal intensity,[26],999
same,SPOT peptide array binding signal intensity,[27],514
same,SPOT peptide array binding signal intensity,[28],149
same,SPOT peptide array binding signal intensity,[29],14
same,SPOT peptide array binding signal intensity,[30],953
same,SPOT peptide array binding signal intensity,[31],2
same,SPOT peptide array binding signal intensity,[32],16
same,SPOT peptide array binding signal intensity,[33],61.2
same,SPOT peptide array binding signal intensity,[34],76.2
same,SPOT peptide array binding signal intensity,[35],108
same,SPOT peptide array binding signal intensity,[36],272
same,SPOT peptide array binding signal intensity,[37],612
same,SPOT peptide array binding signal intensity,[38],5580
same,SPOT peptide array binding signal intensity,[39],61.5
same,SPOT peptide array binding signal intensity,[40],118
same,SPOT peptide array binding signal intensity,[41],224
same,SPOT peptide array binding signal intensity,[42],2200
same,SPOT peptide array binding signal intensity,[43],68
same,SPOT peptide array binding signal intensity,[44],173
B2,SPOT peptide array binding signal intensity,[45],94.5
same,SPOT peptide array binding signal intensity,[46],80.5
same,SPOT peptide array binding signal intensity,[47],15
same,SPOT peptide array binding signal intensity,[48],60.2
same,SPOT peptide array binding signal intensity,[49],21
same,SPOT peptide array binding signal intensity,[50],≤ 0
same,SPOT peptide array binding signal intensity,[51],15.5
same,SPOT peptide array binding signal intensity,[52],32.9
same,SPOT peptide array binding signal intensity,[53],≤ 0
same,SPOT peptide array binding signal intensity,[54],11.4
same,SPOT peptide array binding signal intensity,[55],2730
same,SPOT peptide array binding signal intensity,[56],≤ 0
same,SPOT peptide array binding signal intensity,[57],7.25
same,SPOT peptide array binding signal intensity,[58],47.3
same,SPOT peptide array binding signal intensity,[59],3.75
same,SPOT peptide array binding signal intensity,[60],7
same,SPOT peptide array binding signal intensity,[61],0.75
same,SPOT peptide array binding signal intensity,[62],131
same,SPOT peptide array binding signal intensity,[63],155
same,SPOT peptide array binding signal intensity,[64],532
same,SPOT peptide array binding signal intensity,[65],6
same,SPOT peptide array binding signal intensity,[66],232
same,SPOT peptide array binding signal intensity,[67],≤ 0
same,SPOT peptide array binding signal intensity,[68],2.75
same,SPOT peptide array binding signal intensity,[69],≤ 0
same,SPOT peptide array binding signal intensity,[70],1.25
same,SPOT peptide array binding signal intensity,[71],2.25
same,SPOT peptide array binding signal intensity,[72],0.5
same,SPOT peptide array binding signal intensity,[73],4150
same,SPOT peptide array binding signal intensity,[74],3
same,SPOT peptide array binding signal intensity,[1],≤ 0
same,SPOT peptide array binding signal intensity,[2],125
same,SPOT peptide array binding signal intensity,[3],3.25
same,SPOT peptide array binding signal intensity,[4],≤ 0
same,SPOT peptide array binding signal intensity,[5],47
same,SPOT peptide array binding signal intensity,[6],≤ 0
same,SPOT peptide array binding signal intensity,[7],120
same,SPOT peptide array binding signal intensity,[8],7.12
same,SPOT peptide array binding signal intensity,[9],≤ 0
same,SPOT peptide array binding signal intensity,[10],10.5
same,SPOT peptide array binding signal intensity,[11],12.5
same,SPOT peptide array binding signal intensity,[12],≤ 0
same,SPOT peptide array binding signal intensity,[13],6.5
same,SPOT peptide array binding signal intensity,[14],0.25
same,SPOT peptide array binding signal intensity,[15],27.2
same,SPOT peptide array binding signal intensity,[16],242
same,SPOT peptide array binding signal intensity,[17],3.5
same,SPOT peptide array binding signal intensity,[18],4610
same,SPOT peptide array binding signal intensity,[19],2740
same,SPOT peptide array binding signal intensity,[20],≤ 0
same,SPOT peptide array binding signal intensity,[21],≤ 0
same,SPOT peptide array binding signal intensity,[22],4.5
same,SPOT peptide array binding signal intensity,[23],182
same,SPOT peptide array binding signal intensity,[24],960
same,SPOT peptide array binding signal intensity,[25],≤ 0
same,SPOT peptide array binding signal intensity,[26],20.8
same,SPOT peptide array binding signal intensity,[27],≤ 0
same,SPOT peptide array binding signal intensity,[28],102
same,SPOT peptide array binding signal intensity,[29],1
same,SPOT peptide array binding signal intensity,[30],286
same,SPOT peptide array binding signal intensity,[31],0.25
same,SPOT peptide array binding signal intensity,[32],≤ 0
same,SPOT peptide array binding signal intensity,[33],2.75
same,SPOT peptide array binding signal intensity,[34],0.625
same,SPOT peptide array binding signal intensity,[35],65.5
same,SPOT peptide array binding signal intensity,[36],11
same,SPOT peptide array binding signal intensity,[37],118
same,SPOT peptide array binding signal intensity,[38],6350
same,SPOT peptide array binding signal intensity,[39],≤ 0
same,SPOT peptide array binding signal intensity,[40],2
same,SPOT peptide array binding signal intensity,[41],3.5
same,SPOT peptide array binding signal intensity,[42],1270
same,SPOT peptide array binding signal intensity,[43],7
same,SPOT peptide array binding signal intensity,[44],15

# Source: the supplement of paper PMC4466140
